Reference: PubChem BioAssay (NCI)
The panel holds about 83,000 compounds, 20% with a hit somewhere; the sample as a whole holds those more often.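 A percent growth of 40 corresponds to 60% growth inhibition; 0 means no net growth; -100 means all cells died. Active threshold: below 10.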 A number with no mark means an inactive call. Active and inactive are the calls of the source.

System: MDA-MB-468 breast
Test: NCI-60 one-dose screen, 48 h (100 = growth as untreated, 0 = no growth, -100 = all killed)
Details: 10 µM unless noted

| Structure (SMILES) | growth |
| --- | --- |
| OCCN(CCO)C(=S)S | 102% |
| COc1ccc(S(=O)(=O)NCCCNc2nccc(-c3c(-c4cccc(N)c4)nc4sccn34)n2)cc1 | 78.7% |
| COc1ccccc1NC(=O)n1c(=O)cc(C)c2ccc(O)cc21 | 96.3% |
| COc1cc(OC)cc(C(=O)Nc2cccc(C#Cc3cccc4[nH]nc(N)c34)c2)c1 | 31.8% |
| C/C(=N/N=C(N)N)c1ccc(Cl)cc1 | 95.7% |
| CC(C)[C@]12O[C@H]1[C@@H]1O[C@]13[C@]1(O[C@H]1C[C@H]1C4=C(CC[C@@]13C)C(=O)OC4)[C@@H]2OC(=O)CN(C)C | -55.2% (active) |
| CC(C)(C)OC(=O)CN1CCc2c(sc3ncnc(N/N=C/c4cccc5ccccc45)c23)C1 | 34.3% |
| O=C(CCCCCC/C=C\c1csc(Br)n1)NO | 84.9% |
| C=C1C(=O)O[C@H]2[C@H]1CC/C(COC(=O)c1ccc(C#N)cc1)=C\CC[C@@]1(C)O[C@@H]21 | -17.2% (active) |
| COc1cccc(N2CCN(c3ncnc4c3[nH]c3ccc(F)cc34)C[C@H]2C)c1 | 27.5% |
| O=C(NCCNc1cc(-c2cn(-c3ccccc3)nc2-c2cccc(O)c2)ccn1)Nc1ccccc1 | 64.9% |
| Cc1ccc(-n2c(C)nn3c(=O)c4c5c(sc4nc23)CN(C)CC5)cc1 | 102% |
| CC(=O)Oc1cc2ccccc2cc1C(C)C | 98.8% |
| COc1cc2c(cc1-c1c(C)noc1C)ncc1nc(C3CCOCC3)n([C@@H](C)COC(F)F)c12 | 47.5% |
